The record followed here is ChEMBL document CHEMBL3988442, “University of Dundee, Small-Polar-MMV Screening Library” (2021).

The structures appear in SMILES notation. The whole screen tested about 48,000 compounds, of which about 13,000 (27%) showed an effect of 50% or more. This is one part of the list.

This assay relates to Wolbachia pipientis. Kind of assay: Anti-Wolbachia Cell-Based Screen. Type of assay: functional. Details: scale not given: in the data most compounds retested in dose-response had high values. The following applies: 5 µM.
Take `CC(=O)N1C[C@@H](F)[C@@H](OCc2nc3ccccc3o2)C1`: the “Percent Effect” value was -12.47%.

As to `CC(=O)N(Cc1noc(C)n1)C1CCN(Cc2cnc(C)s2)C1` (stereo not drawn), the “Percent Effect” value was determined as 83.55%.

In the case of `CC1CN(C(=O)c2ccnc(-n3cncn3)c2)c2ccccc2S1` (stereo not drawn), the “Percent Effect” value came to -6.511%.

On to `Cc1ccc(CNC(=O)C2CCCCN2C(=O)OC(C)(C)C)cn1` (stereo not drawn), for which the “Percent Effect” value is 1.092%.

For the compound `Cc1noc(C)c1CN1Cc2ccnn2CC(C(=O)NCC2CC2)C1.O=C(O)C(F)(F)F.O=C(O)C(F)(F)F` (stereo not drawn), the “Percent Effect” value was -16.43%.

In the case of `Cc1nc(CN2CCC3(CC2)NC(=O)CC3c2cccnc2)cs1` (stereo not drawn), the “Percent Effect” value was 101%.

With `CC(=O)N1CC[C@H]2CC(=O)N(CCc3c[nH]cn3)CC[C@H]2C1`, the “Percent Effect” value is 10.36%.

`Cc1ncsc1CN1CC[C@H]2OCC[C@@]2(C(=O)N2CCCC2)C1`: the “Percent Effect” value is -2.591%.

As for `Cc1cn[nH]c1C1COCCN1C(=O)c1ccc2c(c1)CCCC2` (stereo not drawn), the “Percent Effect” value stood at 108.4%.

For `Cc1nnc(CCNC2CCN(c3ncnc4c(C)csc34)CC2)s1`, the “Percent Effect” value was -2.082%.

Take `Cn1ccc(CN2CCC(COC3CCCC3)CC2)cc1=O`: the “Percent Effect” value is 0.749%.

On to `Cc1c(Br)cccc1CSc1nnc(CO)n1C`, for which the “Percent Effect” value is listed as 11.11%.

`Cc1cnn(CCNC(C)C(=O)Nc2ccc(Cl)cn2)c1` (stereo not drawn): the “Percent Effect” value was -21.66%.

With `O=C1NC2(CCN(C(=O)Cc3ccsc3)CC2)CC1c1ccncc1` (stereo not drawn), the “Percent Effect” value was -1.55%.

With `CCn1ccnc1CN(C)c1cc(C2CC2)ncn1`, the “Percent Effect” value is 1.234%.

In the case of `CNC(=O)C1(c2cnccn2)CCCN1C(=O)c1ccc(OC)cc1` (stereo not drawn), the “Percent Effect” value amounted to 106.6%.

Consider `O=S(=O)(Cc1ccccc1Cl)NCCCN1CCCC1`, for which the “Percent Effect” value is -15.99%.

As to `Cc1ccc(-c2nc(CCNCc3ccncc3)co2)cc1`, the “Percent Effect” value is on record as 83.41%.

Turning to `CC(=O)N1CCCN(C(=O)NCCOc2ccc3c(c2)OCO3)CC1`, the “Percent Effect” value is listed as 96.11%.

Consider `CCCN1CCCn2nc(CNS(=O)(=O)c3cccc(C#N)c3)cc2C1`, for which the “Percent Effect” value is 3.103%.

Take `CCOc1ccc(CC(=O)N2CCCC(n3nc(C)nc3C)C2)cc1` (stereo not drawn): the “Percent Effect” value was determined as 81.54%.

On to `Cc1nc(N2CCCC2)nc(N2CCC(O)(C(=O)O)CC2)c1C`, for which the “Percent Effect” value was -11.99%.

In the case of `Cc1c(C)n(-c2ccccn2)c2nc3c(c(N)c12)CCCC3`, the “Percent Effect” value is listed as 16.56%.

Turning to `c1cnn(CCNCc2csc(-c3ccsc3)n2)c1`, the “Percent Effect” value was 8.023%.

For the compound `N#CC(NC(=O)CS(=O)(=O)C1CCCC1)c1ccc(F)cc1F` (stereo not drawn), the “Percent Effect” value was found to be 10.46%.

Consider `Cc1cc(N2CCN(Cc3ccsc3)C(CCO)C2)nc(N)n1` (stereo not drawn), for which the “Percent Effect” value is on record as 18.89%.

On to `CC(C)c1nc(CN(C)C(=O)Cn2nc3ccccc3n2)no1`, for which the “Percent Effect” value was -13.5%.

As for `NC(=O)C1CCCN1Cc1ccccc1NC(=O)Cc1cccs1` (stereo not drawn), the “Percent Effect” value is -13.98%.

As to `Cc1cc(C(=O)N2C[C@@H]3CCCO[C@@H]3[C@H](N(C)C(C)C)C2)c(C)[nH]1`, the “Percent Effect” value came to -3.882%.

Turning to `O=C(c1ccoc1)N1CCc2c(COCc3ccncc3)cncc2C1`, the “Percent Effect” value is recorded as -1.129%.

Regarding `CCCc1nnc([C@H]2CCN(Cc3ncc[nH]3)C2)o1`, the “Percent Effect” value is 2.62%.

For the compound `CCc1noc(C)c1C(=O)NCCCC(CC)(CC)C1OCCO1`, the “Percent Effect” value is -8.501%.

For the compound `CN1CCN2CCN(C(=O)c3cc4ncc(CCO)cn4n3)CC2C1` (stereo not drawn), the “Percent Effect” value is reported as -4.032%.

With `CCn1cnnc1CNC(=O)N1CCCCCC1`, the “Percent Effect” value amounted to 138.5%.

Consider `N#Cc1ccc(NCCC2CCN(CC(F)(F)F)CC2)nc1`, for which the “Percent Effect” value was -12.29%.

As to `CC(=O)N1CCC(N2CCOC[C@H]2c2nc(-c3cccnc3)c[nH]2)CC1`, the “Percent Effect” value is listed as 31.59%.

Take `O=C1N(c2ccccc2)C[C@H]2CN(C3CCC3)CCN12`: the “Percent Effect” value was -7.27%.

As for `CN1CCN(C(=O)c2cnn(-c3ccccc3Cl)c2)CC1`, the “Percent Effect” value turned out to be 84.01%.

`CC(Cn1cccn1)NC(=O)N(C)Cc1ccc(Cl)s1` (stereo not drawn): the “Percent Effect” value was found to be -9.644%.

As for `CCC(CC)c1cc(C(=O)N2CCN(C(C)C(N)=O)CC2)on1` (stereo not drawn), the “Percent Effect” value is listed as -12.57%.

On to `CS(=O)(=O)c1ccc(-c2ccccc2C(=O)O)cc1`, for which the “Percent Effect” value is reported as 122%.

For the compound `CCc1ccc(CN2C[C@@H](c3nc(C)no3)C[C@H]3OCC[C@H]32)o1.O=C(O)C(F)(F)F`, the “Percent Effect” value was 3.351%.

Regarding `Cc1nn(CC(=O)N2CCCCC2Cn2cccn2)c(C)c1Cl` (stereo not drawn), the “Percent Effect” value is recorded as -2.313%.

Consider `O=C(NC[C@H]1OC[C@@H]2CN(Cc3ccco3)CC[C@@H]21)c1cscn1.O=C(O)C(F)(F)F`, for which the “Percent Effect” value was 98.96%.

As to `Cc1ccc2nc(N3CCN(CC(=O)NC(C)C)CC3)cc(C)c2c1`, the “Percent Effect” value is 5.586%.

With `CN(C)C(=O)c1nc(CN2CC(c3ccccc3)CC2=O)no1` (stereo not drawn), the “Percent Effect” value is reported as 7.307%.

In the case of `CC(Nc1ccc(CC(=O)N(C)C)cc1)C(=O)N(C)CCC#N` (stereo not drawn), the “Percent Effect” value was 3.748%.

With `Cc1cc(CS(=O)(=O)C(C)c2ccc(F)cc2)on1` (stereo not drawn), the “Percent Effect” value is given as -4.028%.

Take `O=C(Cn1ccc(=O)[nH]c1=O)NCc1cccnc1OCC(F)(F)F`: the “Percent Effect” value is 7.684%.

As for `C=C(C)CNc1nc(CS(=O)(=O)c2ccccc2)cs1`, the “Percent Effect” value is reported as -10.96%.

In the case of `COc1ccc(C2(C(=O)N3C[C@@H](C(=O)O)[C@H](C(C)C)C3)CC2)cc1`, the “Percent Effect” value is 6.312%.

Turning to `CSc1ccc(CN2CCCC3(CNC(=O)c4ccccc4O3)C2)cc1` (stereo not drawn), the “Percent Effect” value is reported as 103.9%.

`COc1ccc(C2CC(=O)Nc3c2cnn3C2CCCC2)cc1` (stereo not drawn): the “Percent Effect” value was -0.6699%.
